PAD4 inh: human PAD4 inhibitors, primary screen, biochemical, fluorescence polarization, 1536-well format | inhibition, % at 6.36 µM | 330,000 tested, 0.41% active | Protein-arginine deiminase type-4 (Homo sapiens), Q9UM07 | recombinant PAD4, RCA probe fluorescence polarization;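 active = percent inhibition above a cutoff equal to the mean of all tested compounds plus 3 SD, cut at about 15% in these data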;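 note: 0% = PAD4 with RCA probe and DMSO and 100% = probe without PAD4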
PME-1 primary: PME-1 inhibitors via competitive probe labeling, primary screen, biochemical, fluorescence polarization, FP-Rh probe, HTS; Protein phosphatase methylesterase 1 (Homo sapiens), Q9Y570; recombinant PME-1; inhibition, % at 5.9 µM; 320,000 tested, 0.53% active;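 active = inhibition above the campaign mean of all compounds plus 3 SD, cut at about 26% in these data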;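 note: competitive labeling of PME-1 active site by serine hydrolase directed probe; 0% = PME-1 with DMSO and 100% = wells lacking PME-1 enzyme; inhibitors block probe labeling so polarization falls and inhibition rises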
Target sequence (Q9Y570 whole entry, looked up): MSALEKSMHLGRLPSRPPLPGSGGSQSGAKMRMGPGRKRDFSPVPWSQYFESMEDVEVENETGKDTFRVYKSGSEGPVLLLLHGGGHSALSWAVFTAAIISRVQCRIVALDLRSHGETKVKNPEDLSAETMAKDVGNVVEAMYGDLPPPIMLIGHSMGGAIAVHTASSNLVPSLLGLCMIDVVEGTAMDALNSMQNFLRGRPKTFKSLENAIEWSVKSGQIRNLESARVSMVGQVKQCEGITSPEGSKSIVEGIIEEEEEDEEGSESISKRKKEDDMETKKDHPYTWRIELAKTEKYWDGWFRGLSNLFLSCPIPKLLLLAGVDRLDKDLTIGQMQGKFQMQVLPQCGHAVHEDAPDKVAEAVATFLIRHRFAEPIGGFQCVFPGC
Fam108B inh: mouse Fam108B serine hydrolase inhibitors, primary screen, counter-screen for RBBP9 inhibitor project, biochemical, fluorescence polarization; recombinant Fam108B, FP-Rh probe fluorescence polarization; inhibition, % at 9.51 µM; 300,000 tested, 0.33% active;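 active = inhibition above the screen mean inhibition plus 3 SD, computed separately per campaign, cut at about 18% in these data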;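 note: inhibitors lower polarization as less probe binds the enzyme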
pPAFAH FP inh: pPAFAH enzyme inhibitors, primary screen, biochemical, fluorescence polarization, human | recombinant pPAFAH, FP-rhodamine probe fluorescence polarization | 330,000 tested, 1.5% active | inhibition, % at 3.39 µM | Platelet-activating factor acetylhydrolase (Homo sapiens), Q13093;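 active = inhibition above the mean inhibition across the screen plus 3 SD, cut at about 25% in these data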;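 note: inhibitors block binding of the rhodamine activity-based probe so polarization drops; 0% = enzyme with DMSO and 100% = wells lacking pPAFAH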
GSTO1 inh: inhibitors of recombinant GSTO1, primary screen, counter-screen for RBBP9 inhibitor project, biochemical, fluorescence polarization; Glutathione S-transferase omega-1 (Homo sapiens), P78417; activity-based probe fluorescence polarization; inhibition, % at 5.96 µM; 300,000 tested, 1.1% active; AID 1974, 2009;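 active = inhibition above the campaign mean inhibition plus 3 SD, cut at about 35% in these data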;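 note: 0% = GSTO1-1 with DMSO and 100% = wells lacking GSTO1-1 enzyme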
Target sequence (P78417 whole entry, looked up): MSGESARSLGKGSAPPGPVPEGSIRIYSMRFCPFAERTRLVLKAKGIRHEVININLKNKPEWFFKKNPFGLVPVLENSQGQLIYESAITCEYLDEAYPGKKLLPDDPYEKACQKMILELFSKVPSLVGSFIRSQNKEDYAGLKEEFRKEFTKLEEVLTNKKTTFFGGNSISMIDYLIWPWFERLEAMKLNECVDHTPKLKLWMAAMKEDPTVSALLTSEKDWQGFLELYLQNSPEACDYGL
pPAFAH FP conf: pPAFAH (PLA2G7) enzyme inhibitors, confirmation, biochemical, fluorescence polarization, human; 2,300 tested, 72% active; shares compounds with pPAFAH FP inh; inhibition, % at 3.39 µM; recombinant pPAFAH, FP-Rh probe fluorescence polarization; AID 463230, 2010;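 active = mean inhibition of the triplicate above the hit cutoff set for the earlier primary screen, cut at about 25% in these data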;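 note: 0% = enzyme with DMSO and 100% = wells lacking pPAFAH enzyme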
* hit, by the source's call; nt = no result given. Most compounds without a hit are left out; they make up all but 2.3% or so of the library.

SMILES	PAD4 inh	PME-1 primary	Fam108B inh	pPAFAH FP inh	GSTO1 inh	pPAFAH FP conf
O=C(COC(=O)C12CC3CC(CC(C3)C1)C2)Nc1nc2c(F)c(F)c(F)cc2s1	-3	-6	-3	-4	-1	nt
CCN1CCN(C(=S)Nc2ccsc2C(=O)OC)CC1	-1	-5	-5	60*	0	4
Fc1ccccc1OCC1CCCN(Cc2nc(CC3CC3)no2)C1 (stereo unspecified)	-4	-2	-4	3	-4	nt
O=C(NCC(=O)N(c1ccc(F)cc1)C(C(=O)NC1CCCCC1)c1cccnc1)c1ccco1 (stereo unspecified)	-2	-2	3	6	-2	nt
CC1CCC(NC(=O)CCS(=O)(=O)c2ccc3c(c2)NC(=O)CS3)CC1 (stereo unspecified)	-4	-6	0	3	8	nt
COc1ccc(CCn2c(O)cc3nn(-c4nc5ccccc5s4)c(=O)c-3c2C)cc1	2	0	8	56*	27	44*
N[C@@H](Cc1cc(I)c(Oc2cc(I)c(O)c(I)c2)c(I)c1)C(=O)O	-3	-24	5	44*	22	39*
COc1cc2cc3c(N)c(C(=O)Nc4sc(C)c(C)c4C#N)sc3nc2cc1OC	-20	-54	6	52*	19	14
CCCCNC(C(=O)Nc1ccc(Cl)c([N+](=O)[O-])c1)c1ccccc1 (stereo unspecified)	-5	-7	2	-7	0	nt
COc1cc(NC(c2ccccc2)c2ccccc2)cc(OC)c1OC	-4	-1	2	44*	13	43*
CCCCC/C=C\C/C=C\C/C=C\CCCCC(=O)O	4	-7	-8	38*	6	17
CCc1ccc(CNC(=O)Cc2ccc(NC(=O)C3=C(C)OCCS3)cc2)cc1	2	2	1	36*	5	20
O=C(COc1ccc2ccccc2c1)NCC(=O)N/N=C/c1ccco1	-3	-3	-1	3	0	nt
COc1cccc2[nH]c3ccccc3c(=O)c12	-5	-1	1	1	1	nt
O=C1NC(=Nc2ccccc2)S/C1=C\C=C\c1ccco1	-18	9	10	60*	6	38*
CC(=O)c1sc(NC(=O)CCNC(=O)c2ccco2)nc1-c1ccccc1	1	6	1	9	-4	nt
CCC(C)NS(=O)(=O)c1ccc(OCC(=O)NCc2cccnc2)cc1 (stereo unspecified)	0	2	-2	13	-15	nt
CCOc1ccc(-c2cc(C(=O)NCCCN3CCCC3)c3ccccc3n2)cc1	3	1	-5	-1	3	nt
COC(=O)c1sc(NC(=O)C(C)C)c(C(=O)OC)c1C	3	-3	-3	4	1	nt
Cc1ccc(NC(=S)N=Nc2c(O)n(C)c3ccc(S(=O)(=O)N4CCOCC4)cc23)cc1C	1	0	0	2	3	nt
COc1cc(C2CC(=O)N3CN(Cc4ccco4)CSC3=C2C#N)ccc1OCc1ccccc1 (stereo unspecified)	-2	-3	5	36*	6	11
Cc1ccc(C)c(N(CC(=O)NC(C)C)C(=O)CCC(=O)Nc2ccccn2)c1	3	-2	0	1	0	nt
O=C(Nc1ccc2nc(-c3ccco3)c(-c3ccco3)nc2c1)N1CCN(c2ccccn2)CC1	1	3	10	37*	33	28*
COC(=O)C1C2C=CC3(CN(CCc4ccccc4)C(=O)C13)O2 (stereo unspecified)	0	2	2	2	3	nt
CN(C)S(=O)(=O)c1cccc(NC(=S)NC(=O)C2CCCCC2)c1	-3	0	-2	3	-2	nt
SMILES	PAD4 inh	PME-1 primary	Fam108B inh	pPAFAH FP inh	GSTO1 inh	pPAFAH FP conf
COc1ccc(CCOC(=O)c2ccc(NC(=O)CC#N)cc2)cc1	-4	10	-7	53*	-13	2
COc1ccc(C(=O)N2CCN(c3ccccn3)CC2)cc1[N+](=O)[O-]	7	0	6	-6	-5	nt
O=C(CCOc1ccccc1)Nc1ccnn1C1CCN(C(=O)CCC(F)(F)F)CC1	1	-3	-1	5	2	nt
O=C(Nc1ccc(N2CCCC2)cc1)c1cc(Br)ccc1Cl	-7	-3	0	47*	6	5
Cc1ccc(N=Nc2c(O)[nH]c(=O)[nH]c2=O)cc1S(=O)(=O)Nc1ccc(Br)cc1	-1	nt	nt	76*	nt	25
Cc1cc(=O)[nH]c2c1c(C)nn2-c1ccccc1	-4	1	4	8	4	nt
Cc1ccc(NS(=O)(=O)c2ccc(-c3ccc(=O)[nH]n3)o2)cc1	-3	-6	0	36*	3	22
O=c1cc(-c2ccc(O)cc2)oc2c(O)c(O)c(O)c(O)c12	-5	-15	-4	37*	27	72*
NS(=O)(=O)c1ccc(NC(=O)CSc2nnc(Cc3cccs3)n2-c2ccccc2)cc1	1	-9	-10	6	0	nt
CCC(C)N(C(=O)COC(=O)c1cc([N+](=O)[O-])ccc1N1CCOCC1)C1CCS(=O)(=O)C1 (stereo unspecified)	3	0	2	40*	-2	1
CC(=O)N1CCc2c(sc(NC(=O)CS(=O)(=O)c3ccc(F)cc3)c2C#N)C1	-2	-7	-1	43*	-6	7
N=C1SC(c2ccccc2)C(=O)N1c1ncc(Cc2ccccc2Cl)s1 (stereo unspecified)	-4	-5	-1	58*	-25	71*
Cc1[nH]c2ccc(C(=O)OCC(=O)NC3(C#N)CCCCC3)cc2c1C	-4	5	-5	45*	-8	43*
COc1cccc(NC(=O)Nc2cc(C(=O)NCC3CCCO3)ccc2N2CC3CC(C2)c2cccc(=O)n2C3)c1 (stereo unspecified)	-3	0	3	62*	1	61*
COc1cccc(COC(=O)Cc2ccc(S(=O)(=O)N3CCOCC3)s2)c1OC	-1	7	nt	4	nt	nt
O=C(COc1ccc(Br)cc1)Nc1ccccc1N1CCCC1	2	-2	6	59*	-1	8
CC(C)CCn1nnnc1CN1CCN(C(=O)c2ccco2)CC1	1	-2	-1	2	3	nt
COc1ccc(N2CCN(C(=O)COC(=O)c3cccc(S(=O)(=O)Nc4cccc(C)c4)c3)CC2)cc1	-4	7	3	40*	-3	44*
